Common to all, as to test: DAPPL (digital affinity profiling via proximity ligation, sequencing); 10 mM Tris-HCl pH 7.5, 50 mM NaCl, 1 mM DTT, 4% glycerol, room temperature, 30 min; GST-TFs on glutathione beads, 16-mer random dsDNA library, 0.1% formaldehyde crosslink after washing; high values mean tight binding
One test has as its target T1, FLI1 (Homo sapiens, UniProt Q01543 1-452).
T1 sequence: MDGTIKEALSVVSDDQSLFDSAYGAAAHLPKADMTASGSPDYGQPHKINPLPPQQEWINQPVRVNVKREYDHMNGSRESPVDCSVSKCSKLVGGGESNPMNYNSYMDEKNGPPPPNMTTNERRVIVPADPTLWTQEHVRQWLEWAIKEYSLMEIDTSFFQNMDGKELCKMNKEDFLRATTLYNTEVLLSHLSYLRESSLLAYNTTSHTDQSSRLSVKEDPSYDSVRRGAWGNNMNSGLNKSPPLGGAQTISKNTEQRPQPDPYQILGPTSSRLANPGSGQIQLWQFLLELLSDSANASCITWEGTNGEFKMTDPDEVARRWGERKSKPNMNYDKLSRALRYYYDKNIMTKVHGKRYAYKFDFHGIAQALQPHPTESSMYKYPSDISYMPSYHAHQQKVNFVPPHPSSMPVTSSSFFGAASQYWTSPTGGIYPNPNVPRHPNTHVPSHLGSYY
As to conditions: protein: recombinant; tags: N-terminal GST; dsDNA, one strand shown. An outline of the steps: (§1)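 After expression in yeast as GST fusions, human transcription factors were bound to glutathione beads, DNA-barcoded and mixed with a tag-only sample. The pools were incubated with 200 nmole of a 16-mer random double-stranded DNA library in Tris/NaCl/DTT/glycerol buffer (30 min, room temperature), washed and crosslinked with 0.1% formaldehyde. Proximity ligation with BsaI/T4 ligase ran for 1 h at 37 °C, before PCR amplification and sequencing on an Illumina NextSeq500. Binding signal is a hexamer's read frequency for a factor divided by its frequency for the tag-only sample.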

For a further test, the target named is T2, ELK1 (Homo sapiens, UniProt P19419 1-428).
T2 sequence: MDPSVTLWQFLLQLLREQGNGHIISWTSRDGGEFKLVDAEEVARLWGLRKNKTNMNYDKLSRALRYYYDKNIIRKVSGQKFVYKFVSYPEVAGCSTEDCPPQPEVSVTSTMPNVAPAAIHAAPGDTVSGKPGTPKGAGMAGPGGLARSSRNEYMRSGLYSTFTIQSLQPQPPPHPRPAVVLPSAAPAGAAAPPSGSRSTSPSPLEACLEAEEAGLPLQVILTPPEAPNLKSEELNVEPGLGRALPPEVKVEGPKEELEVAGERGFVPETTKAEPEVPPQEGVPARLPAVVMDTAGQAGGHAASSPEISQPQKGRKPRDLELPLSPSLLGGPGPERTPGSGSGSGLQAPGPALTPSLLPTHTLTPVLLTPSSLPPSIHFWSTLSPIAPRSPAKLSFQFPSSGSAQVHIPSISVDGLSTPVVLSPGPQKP
As to conditions: protein: recombinant; tags: N-terminal GST; dsDNA, one strand shown. An outline of the steps:
as §1

In a further test the target is T3, GABPA (Homo sapiens, UniProt Q06546 1-454).
T3 sequence: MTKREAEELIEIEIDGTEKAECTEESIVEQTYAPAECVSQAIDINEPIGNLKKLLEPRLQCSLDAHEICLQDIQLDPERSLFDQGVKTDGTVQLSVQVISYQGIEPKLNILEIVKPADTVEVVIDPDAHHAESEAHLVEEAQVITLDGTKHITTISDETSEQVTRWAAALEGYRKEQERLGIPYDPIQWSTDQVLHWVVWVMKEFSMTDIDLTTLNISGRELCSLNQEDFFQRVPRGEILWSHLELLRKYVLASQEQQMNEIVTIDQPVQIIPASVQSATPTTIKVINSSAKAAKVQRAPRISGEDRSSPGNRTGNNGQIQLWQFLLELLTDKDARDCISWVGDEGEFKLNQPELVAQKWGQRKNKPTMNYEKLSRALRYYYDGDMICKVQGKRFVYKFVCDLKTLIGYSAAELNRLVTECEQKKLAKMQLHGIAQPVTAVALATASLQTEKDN
The conditions noted are these: protein: recombinant; tags: N-terminal GST; dsDNA, one strand shown. An outline of the steps: as §1

Another test addresses T4, ERG (Homo sapiens, UniProt P11308 1-479).
T4 sequence: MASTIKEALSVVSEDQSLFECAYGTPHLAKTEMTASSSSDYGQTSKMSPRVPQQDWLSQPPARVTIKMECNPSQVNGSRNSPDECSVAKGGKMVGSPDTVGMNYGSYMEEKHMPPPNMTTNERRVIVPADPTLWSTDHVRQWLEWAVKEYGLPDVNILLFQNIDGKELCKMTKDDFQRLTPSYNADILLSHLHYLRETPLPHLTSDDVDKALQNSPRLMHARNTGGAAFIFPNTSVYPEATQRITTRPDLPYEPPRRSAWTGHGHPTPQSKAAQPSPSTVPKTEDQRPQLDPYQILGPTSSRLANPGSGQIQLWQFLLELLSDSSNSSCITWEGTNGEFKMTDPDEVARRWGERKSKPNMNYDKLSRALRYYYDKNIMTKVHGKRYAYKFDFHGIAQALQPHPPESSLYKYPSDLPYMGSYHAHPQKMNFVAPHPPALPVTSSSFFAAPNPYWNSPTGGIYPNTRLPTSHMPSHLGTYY
The conditions noted are these: protein: recombinant; tags: N-terminal GST; dsDNA, one strand shown. An outline of the steps:
as §1

The target of another test is ELF1 (Homo sapiens, UniProt P32519 1-619). The conditions noted are these: protein: recombinant; tags: N-terminal GST; dsDNA, one strand shown. An outline of the steps:
as §1

For the next test, the target named is T5, EHF (Homo sapiens, UniProt Q9NZC4 1-300).
T5 sequence: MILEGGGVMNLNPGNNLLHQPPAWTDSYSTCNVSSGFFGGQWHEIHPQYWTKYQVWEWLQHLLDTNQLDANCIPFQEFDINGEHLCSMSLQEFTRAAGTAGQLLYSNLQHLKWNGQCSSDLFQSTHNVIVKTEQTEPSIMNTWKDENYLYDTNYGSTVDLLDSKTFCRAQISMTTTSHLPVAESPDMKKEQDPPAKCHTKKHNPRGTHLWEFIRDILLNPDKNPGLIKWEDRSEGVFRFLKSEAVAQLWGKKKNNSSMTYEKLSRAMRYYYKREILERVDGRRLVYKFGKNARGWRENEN
As to conditions: protein: recombinant; tags: N-terminal GST; dsDNA, one strand shown. In short, it runs like this: as §1

Another test addresses SPI1 (Homo sapiens, UniProt P17947 1-270). The conditions noted are these: protein: recombinant; tags: N-terminal GST; dsDNA, one strand shown. In short, it runs like this: as §1
A further test concerns the target SPIB (Homo sapiens, UniProt Q01892 1-262). As to conditions: protein: recombinant; tags: N-terminal GST; dsDNA, one strand shown. An outline of the steps:
as §1

A further test addresses T6, ELK3 (Homo sapiens, UniProt P41970 1-407).
T6 sequence: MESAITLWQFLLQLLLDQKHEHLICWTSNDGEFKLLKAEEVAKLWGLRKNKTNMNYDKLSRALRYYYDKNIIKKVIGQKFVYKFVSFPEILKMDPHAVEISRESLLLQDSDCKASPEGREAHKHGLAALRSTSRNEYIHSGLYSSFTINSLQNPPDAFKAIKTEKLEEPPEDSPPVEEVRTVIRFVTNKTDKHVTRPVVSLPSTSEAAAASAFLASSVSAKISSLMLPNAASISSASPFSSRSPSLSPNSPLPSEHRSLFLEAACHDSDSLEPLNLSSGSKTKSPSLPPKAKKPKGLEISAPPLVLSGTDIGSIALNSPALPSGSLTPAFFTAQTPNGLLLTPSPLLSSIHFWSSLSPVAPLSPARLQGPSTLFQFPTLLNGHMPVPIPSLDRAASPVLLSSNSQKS
The conditions noted are these: protein: recombinant; tags: N-terminal GST; dsDNA, one strand shown. An outline of the steps:
as §1

Another test addresses T7, FEV (Homo sapiens, UniProt Q99581 1-238).
T7 sequence: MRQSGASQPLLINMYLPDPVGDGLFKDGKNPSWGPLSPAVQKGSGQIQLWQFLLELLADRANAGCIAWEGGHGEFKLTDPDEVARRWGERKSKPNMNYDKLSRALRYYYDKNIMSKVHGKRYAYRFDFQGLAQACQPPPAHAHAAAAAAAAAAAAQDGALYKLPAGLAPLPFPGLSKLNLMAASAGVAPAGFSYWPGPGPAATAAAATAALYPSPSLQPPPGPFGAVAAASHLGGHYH
As to conditions: protein: recombinant; tags: N-terminal GST; dsDNA, one strand shown. An outline of the steps:
as §1

The target in another test is ETV5 (Homo sapiens, UniProt P41161 1-510). As to conditions: protein: recombinant; tags: N-terminal GST; dsDNA, one strand shown. An outline of the steps:
as §1

For another test, the target named is HSF1 (Homo sapiens, UniProt Q00613 1-529). The conditions noted are these: protein: recombinant; tags: N-terminal GST; chain copies: 3; dsDNA, one strand shown. An outline of the steps: as §1
HSF1, sequence (Q00613 whole entry): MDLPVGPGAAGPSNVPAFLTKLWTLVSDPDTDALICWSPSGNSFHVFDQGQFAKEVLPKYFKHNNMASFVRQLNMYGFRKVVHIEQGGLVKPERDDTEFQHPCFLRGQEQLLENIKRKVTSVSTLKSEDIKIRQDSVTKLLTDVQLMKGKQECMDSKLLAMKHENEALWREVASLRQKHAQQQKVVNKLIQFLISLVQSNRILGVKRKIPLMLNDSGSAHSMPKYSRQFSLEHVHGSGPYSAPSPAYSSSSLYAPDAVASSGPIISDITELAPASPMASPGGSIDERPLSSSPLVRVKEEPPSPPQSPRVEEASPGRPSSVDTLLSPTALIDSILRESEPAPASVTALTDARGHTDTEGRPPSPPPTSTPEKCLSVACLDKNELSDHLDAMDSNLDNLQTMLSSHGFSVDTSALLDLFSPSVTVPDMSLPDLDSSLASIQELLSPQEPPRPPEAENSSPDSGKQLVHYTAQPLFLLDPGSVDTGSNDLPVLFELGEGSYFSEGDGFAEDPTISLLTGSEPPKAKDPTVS
A further test concerns the target T8, SPIC (Homo sapiens, UniProt Q8N5J4 1-248).
T8 sequence: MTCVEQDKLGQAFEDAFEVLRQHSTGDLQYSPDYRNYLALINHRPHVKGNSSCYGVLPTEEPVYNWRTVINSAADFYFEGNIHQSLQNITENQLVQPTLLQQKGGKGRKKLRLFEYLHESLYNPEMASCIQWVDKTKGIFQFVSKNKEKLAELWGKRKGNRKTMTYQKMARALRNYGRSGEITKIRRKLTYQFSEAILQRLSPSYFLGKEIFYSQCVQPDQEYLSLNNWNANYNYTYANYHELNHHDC
The conditions noted are these: protein: recombinant; tags: N-terminal GST; dsDNA, one strand shown. An outline of the steps:
as §1

The target in another test is ELF4 (Homo sapiens, UniProt Q99607 1-663). The conditions noted are these: protein: recombinant; tags: N-terminal GST; dsDNA, one strand shown. In short, it runs like this: as §1
ELF4, sequence (Q99607 whole entry): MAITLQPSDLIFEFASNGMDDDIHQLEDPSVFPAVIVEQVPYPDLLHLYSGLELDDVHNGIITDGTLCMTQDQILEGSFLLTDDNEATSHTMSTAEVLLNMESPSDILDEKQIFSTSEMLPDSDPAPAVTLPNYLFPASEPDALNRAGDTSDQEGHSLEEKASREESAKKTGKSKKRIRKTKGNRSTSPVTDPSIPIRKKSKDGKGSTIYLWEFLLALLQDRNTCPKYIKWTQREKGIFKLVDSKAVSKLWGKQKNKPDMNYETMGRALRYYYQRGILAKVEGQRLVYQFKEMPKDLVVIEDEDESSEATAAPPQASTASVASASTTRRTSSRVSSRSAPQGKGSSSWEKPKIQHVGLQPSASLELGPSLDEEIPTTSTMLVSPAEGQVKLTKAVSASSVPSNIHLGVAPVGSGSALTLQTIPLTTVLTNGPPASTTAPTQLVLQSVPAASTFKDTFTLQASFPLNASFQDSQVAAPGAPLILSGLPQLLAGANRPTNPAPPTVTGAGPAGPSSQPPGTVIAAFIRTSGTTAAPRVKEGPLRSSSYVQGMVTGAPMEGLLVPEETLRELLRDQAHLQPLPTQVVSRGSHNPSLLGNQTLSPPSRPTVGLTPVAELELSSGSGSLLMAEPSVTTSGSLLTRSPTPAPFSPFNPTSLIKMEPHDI
For the next test, the target named is T9, ELK4 (Homo sapiens, UniProt P28324-2 1-405).
T9 sequence: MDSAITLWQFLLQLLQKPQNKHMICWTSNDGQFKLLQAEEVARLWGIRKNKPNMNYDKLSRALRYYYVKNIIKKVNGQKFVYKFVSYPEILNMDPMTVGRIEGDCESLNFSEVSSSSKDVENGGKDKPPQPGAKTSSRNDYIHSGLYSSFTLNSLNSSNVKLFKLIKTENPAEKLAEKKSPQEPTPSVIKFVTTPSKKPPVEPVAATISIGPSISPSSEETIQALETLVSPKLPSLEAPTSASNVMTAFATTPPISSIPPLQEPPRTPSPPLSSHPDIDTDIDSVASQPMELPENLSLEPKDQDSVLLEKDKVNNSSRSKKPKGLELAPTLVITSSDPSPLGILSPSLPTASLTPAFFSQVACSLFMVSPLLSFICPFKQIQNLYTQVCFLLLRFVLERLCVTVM
As to conditions: protein: recombinant; tags: N-terminal GST; dsDNA, one strand shown. An outline of the steps: as §1

In another test the target is T10, ETV2 (Homo sapiens, UniProt O00321 1-342).
T10 sequence: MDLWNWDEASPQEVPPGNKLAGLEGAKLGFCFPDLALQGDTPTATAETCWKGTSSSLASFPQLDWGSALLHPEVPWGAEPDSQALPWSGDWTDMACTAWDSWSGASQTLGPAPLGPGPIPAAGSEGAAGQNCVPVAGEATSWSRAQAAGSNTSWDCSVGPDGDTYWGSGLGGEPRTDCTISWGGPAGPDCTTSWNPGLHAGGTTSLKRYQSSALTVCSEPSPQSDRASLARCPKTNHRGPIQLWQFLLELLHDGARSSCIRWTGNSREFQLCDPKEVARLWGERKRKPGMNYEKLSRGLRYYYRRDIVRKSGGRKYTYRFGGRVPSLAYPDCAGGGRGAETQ
The conditions noted are these: protein: recombinant; tags: N-terminal GST; dsDNA, one strand shown. An outline of the steps: as §1

The next test concerns the target T11, ELF3 (Homo sapiens, UniProt P78545 1-371).
T11 sequence: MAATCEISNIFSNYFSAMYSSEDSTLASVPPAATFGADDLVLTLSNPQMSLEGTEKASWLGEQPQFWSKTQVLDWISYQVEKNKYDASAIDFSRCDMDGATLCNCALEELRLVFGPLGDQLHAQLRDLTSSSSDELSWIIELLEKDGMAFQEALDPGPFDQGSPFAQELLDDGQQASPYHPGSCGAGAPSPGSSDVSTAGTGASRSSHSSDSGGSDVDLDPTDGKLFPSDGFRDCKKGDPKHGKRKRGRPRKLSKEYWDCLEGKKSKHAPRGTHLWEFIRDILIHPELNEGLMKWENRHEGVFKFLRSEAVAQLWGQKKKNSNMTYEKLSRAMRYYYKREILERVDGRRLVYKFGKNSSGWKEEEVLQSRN
As to conditions: protein: recombinant; tags: N-terminal GST; dsDNA, one strand shown. In short, it runs like this:
as §1

In another test the target is CRX (Homo sapiens, UniProt O43186 1-299). As to conditions: protein: recombinant; tags: N-terminal GST; dsDNA, one strand shown. In short, it runs like this:
as §1

A further test has as its target ETV1 (Homo sapiens, UniProt P50549 1-477). As to conditions: protein: recombinant; tags: N-terminal GST; dsDNA, one strand shown. In short, it runs like this:
as §1

Consider one sequence from article PMC7862700, “An all-to-all approach to the identification of sequence-specific readers for epigenetic DNA modifications on cytosine”.

ELF1, sequence (P32519 whole entry): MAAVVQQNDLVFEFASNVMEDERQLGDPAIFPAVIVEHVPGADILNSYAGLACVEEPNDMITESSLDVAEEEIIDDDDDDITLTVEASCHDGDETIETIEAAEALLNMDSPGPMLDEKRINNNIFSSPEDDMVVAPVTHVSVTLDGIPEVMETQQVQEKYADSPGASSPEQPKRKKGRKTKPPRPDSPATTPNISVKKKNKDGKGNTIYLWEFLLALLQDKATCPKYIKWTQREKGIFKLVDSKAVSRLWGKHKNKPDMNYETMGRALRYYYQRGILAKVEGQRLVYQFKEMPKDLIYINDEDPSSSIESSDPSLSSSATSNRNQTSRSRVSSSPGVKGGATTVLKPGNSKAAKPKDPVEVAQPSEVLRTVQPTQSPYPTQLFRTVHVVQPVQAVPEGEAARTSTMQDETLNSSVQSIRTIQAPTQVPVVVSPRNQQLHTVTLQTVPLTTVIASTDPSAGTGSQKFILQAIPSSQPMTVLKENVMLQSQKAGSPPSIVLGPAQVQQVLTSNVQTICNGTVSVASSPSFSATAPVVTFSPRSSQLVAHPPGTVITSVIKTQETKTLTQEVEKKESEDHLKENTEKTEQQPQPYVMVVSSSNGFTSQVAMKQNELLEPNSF
ETV5, sequence (P41161 whole entry): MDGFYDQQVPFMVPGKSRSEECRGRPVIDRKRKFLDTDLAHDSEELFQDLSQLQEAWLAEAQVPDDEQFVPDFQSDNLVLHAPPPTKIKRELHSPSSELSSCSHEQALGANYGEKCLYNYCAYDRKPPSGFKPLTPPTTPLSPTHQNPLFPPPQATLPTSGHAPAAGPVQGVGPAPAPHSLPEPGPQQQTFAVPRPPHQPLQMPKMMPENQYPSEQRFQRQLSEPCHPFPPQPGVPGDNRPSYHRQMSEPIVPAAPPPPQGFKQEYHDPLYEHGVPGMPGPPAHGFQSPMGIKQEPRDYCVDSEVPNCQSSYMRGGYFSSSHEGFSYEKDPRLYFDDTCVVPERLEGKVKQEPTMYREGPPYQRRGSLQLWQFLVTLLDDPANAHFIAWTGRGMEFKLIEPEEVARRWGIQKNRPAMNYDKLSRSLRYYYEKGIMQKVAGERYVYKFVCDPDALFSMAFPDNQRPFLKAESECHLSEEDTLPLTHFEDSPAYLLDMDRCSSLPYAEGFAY
ETV1, sequence (P50549 whole entry): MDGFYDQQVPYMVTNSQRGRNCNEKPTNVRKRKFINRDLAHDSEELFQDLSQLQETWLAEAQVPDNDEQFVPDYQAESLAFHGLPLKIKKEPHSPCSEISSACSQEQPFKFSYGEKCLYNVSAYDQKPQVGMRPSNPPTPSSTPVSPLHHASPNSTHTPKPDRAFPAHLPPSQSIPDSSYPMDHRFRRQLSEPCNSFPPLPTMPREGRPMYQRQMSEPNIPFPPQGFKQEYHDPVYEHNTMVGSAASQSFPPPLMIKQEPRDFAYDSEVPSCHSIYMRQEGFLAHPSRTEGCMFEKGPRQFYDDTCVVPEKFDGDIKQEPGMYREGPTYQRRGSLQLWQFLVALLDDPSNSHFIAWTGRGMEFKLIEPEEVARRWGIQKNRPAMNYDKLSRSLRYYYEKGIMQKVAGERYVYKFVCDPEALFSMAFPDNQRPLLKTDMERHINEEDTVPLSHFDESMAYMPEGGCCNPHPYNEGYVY
CRX, sequence (O43186 whole entry): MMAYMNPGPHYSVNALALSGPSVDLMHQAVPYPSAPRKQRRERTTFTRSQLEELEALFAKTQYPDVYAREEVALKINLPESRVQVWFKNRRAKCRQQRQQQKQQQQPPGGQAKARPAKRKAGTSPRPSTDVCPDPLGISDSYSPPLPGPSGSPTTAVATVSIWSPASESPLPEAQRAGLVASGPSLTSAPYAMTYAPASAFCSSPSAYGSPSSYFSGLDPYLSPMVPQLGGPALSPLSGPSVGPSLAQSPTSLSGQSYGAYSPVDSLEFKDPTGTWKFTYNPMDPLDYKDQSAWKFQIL
SPIB, sequence (Q01892 whole entry): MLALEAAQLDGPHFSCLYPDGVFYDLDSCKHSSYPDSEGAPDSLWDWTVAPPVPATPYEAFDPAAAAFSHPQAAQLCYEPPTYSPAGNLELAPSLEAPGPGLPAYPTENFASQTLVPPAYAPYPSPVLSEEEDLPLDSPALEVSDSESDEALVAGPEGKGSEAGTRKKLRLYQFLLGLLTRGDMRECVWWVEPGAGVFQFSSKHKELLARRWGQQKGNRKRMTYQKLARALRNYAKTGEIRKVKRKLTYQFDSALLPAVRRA

TCTGGT: the binding signal was 1.25 fold enrichment (6-mer frequency, TF over GST control) with FLI1; 1.29 fold enrichment (6-mer frequency, TF over GST control) in the test with ELK1; 1.32 fold enrichment (6-mer frequency, TF over GST control) in the test with GABPA; 1.33 fold enrichment (6-mer frequency, TF over GST control) with ERG; 1.22 fold enrichment (6-mer frequency, TF over GST control) with ELF1; 1.21 fold enrichment (6-mer frequency, TF over GST control) with EHF. The binding signal with SPI1 was 1.31 fold enrichment (6-mer frequency, TF over GST control); with SPIB it was 1.21 fold enrichment (6-mer frequency, TF over GST control); with ELK3 it was 1.31 fold enrichment (6-mer frequency, TF over GST control); with FEV it was 1.12 fold enrichment (6-mer frequency, TF over GST control); with ETV5 it was 1.28 fold enrichment (6-mer frequency, TF over GST control); with HSF1 it was 1.8 fold enrichment (6-mer frequency, TF over GST control). In addition, the binding signal is 1.38 fold enrichment (6-mer frequency, TF over GST control) with SPIC; 1.28 fold enrichment (6-mer frequency, TF over GST control) with ELF4; 1.17 fold enrichment (6-mer frequency, TF over GST control) with ELK4; 1.16 fold enrichment (6-mer frequency, TF over GST control) with ETV2; 1.34 fold enrichment (6-mer frequency, TF over GST control) with ELF3; 1.33 fold enrichment (6-mer frequency, TF over GST control) in the test with CRX. Moreover, in the test with ETV1, the binding signal was 1.1 fold enrichment (6-mer frequency, TF over GST control).
